# Screening data (PubChem)
# HCMV inh – blocks human cytomegalovirus replication. HFF cells, HCMV-luciferase reporter, 72 h; hits give low values. activity change, negative = inhibition, % at 57.5 µM. 410,000 tested, 4.5% active. AID 1259415; in the data active = activity change below about -60%; inconclusive = no clear call, values can overlap the other calls; inactive = above about -39%; note: % is set by controls: 0 for no effect and ±100 for the full control effect
#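 Compounds were evaluated in HFFs infected with an HCMV luciferase reporter virus (MOI 1 PFU/cell). Luciferase in lysates collected 72 h post infection served as the replication measure.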
# HCV inh – inhibitors of hepatitis C virus infection. Huh7.5.1 HCVcc-Cre infection, luciferase reporter, 44 h. Potency, µM (top dose mostly 41.8 µM), without a hit: at the top dose activity change, negative = inhibition, hits mostly inhibitors. 340,000 tested, 3.4% active; active = well fitted inhibition curve with a large enough effect; inconclusive = small, poorly fitted or top-dose-only effect, or another doubt; inactive = no such curve, though single readings can be large or run the other way; note: potency is the fitted concentration of half-maximal effect; % is set by controls: 0 for no effect and ±100 for the full control effect
#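 Luciferase read-out (15 sec integration) after a 15 min room-temperature substrate step quantifies HCVcc-Cre infection. Cells, 1,000 per well, had compound added 4 h post-plating, then virus at ~0.5 moi, and were cultured 44 h.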
# FMDV antiviral – foot and mouth disease virus antiviral activity; Potency, µM (top dose mostly 57.9 µM), without a hit: at the top dose activity change, negative = inhibition, actives largely listed as inhibitors; AID 1159524; 410,000 tested, 1.2% active; FMDV antiviral cell-based qHTS; calls by dose curve; tested in HEK293T cells; note: read-out not given here; potency is the fitted concentration of half-maximal effect; % is set by controls: 0 for no effect and ±100 for the full control effect; nearly all actives have a fitted effect of over 45% in size
# Marburg entry inh – Marburg virus entry inhibition | Marburg virus pseudotyped entry inhibition, cell reporter | Potency, µM (series often up to 37.8 µM), for inactives: top-dose activity change, negative = inhibition, hits mostly inhibitors | 300,000 tested, 1.8% active | AID 540276; calls by dose curve; tested in HEK293 cells; note: potency is the fitted concentration of half-maximal effect; % is set by controls: 0 for no effect and ±100 for the full control effect
# SARS PLpro yeast – SARS-CoV PLP inhibition in yeast | Potency, µM (highest dose often 32.9 µM), for the others: at the top dose activity, positive = growth rescue, hits mostly activators | 330,000 tested, 0.19% active | S. cerevisiae expressing SARS-CoV PLpro, growth rescue | AID 485353; calls by dose curve; note: potency is the fitted concentration of half-maximal effect; 0% is about no effect; nearly all actives have a fitted effect of over 55% in size
# Lassa entry inh – Lassa virus entry inhibition; Lassa virus pseudotype entry inhibition, cell reporter; Potency, µM (doses to about 37.9 µM), for inactives: at the highest dose activity change, negative = inhibition, hits mostly inhibitors; 300,000 tested, 1.2% active; AID 540256; calls by dose curve; tested in HEK293 cells; note: potency is the fitted concentration of half-maximal effect; % is set by controls: 0 for no effect and ±100 for the full control effect; nearly all actives have a fitted effect of over 50% in size
# Active calls of the source: *; ? = inconclusive; . = no result shown; ! = not confirmed by another sample; [ ] = another dose, or the depositor's remark. Shown are actives, neighbours in structure and some others; about 8% of the full set was active somewhere.
SMILES,HCMV inh,HCV inh,FMDV antiviral,Marburg entry inh,SARS PLpro yeast,Lassa entry inh
O=C(Cn1cnc2nc3c(cc2c1=O)CCCC3)Nc1ccc(F)cc1Cl,-24,.,-10%,.,.,20%[46.1 µM]
O=C(NCc1nnc(SCc2ccc(F)cc2)n1-c1ccccc1)C12CC3CC(CC(C3)C1)C2,46,-27%,40µM*,?,-3%,?
CN(C)CC1CCC/C(=C/c2ccc(Cl)cc2)C1=O (centres undefined),1,?,40µM*,-3%,.,?
CCCCC(CC)COC(=O)CC(C(=O)OCC(CC)CCCC)S(=O)(=O)O (centres undefined),13,.,.,.,.,.
CCC[C@H]1[C@@H](NC(=O)Nc2ccc(C#N)cc2)CC[C@@]23CCCN2C(=O)CCC[C@@H]13,-15,.,.,.,.,.
Cc1ccccc1Nc1c(-c2ccncc2)nc2ccc(Cl)cn12,-61*!,14%,?,?,-9%,19%[46.1 µM]
COc1ccccc1CNc1nc(NCC2CC2)nc2ccsc12,-70*,.,25µM*,.,.,.
c1ccc2c(CCNc3ncnc4nc[nH]c34)c[nH]c2c1,?,7.1µM*,?,-45%,-11%,?
COc1ccc(N2CCN(c3oc(-c4ccccc4C)nc3S(=O)(=O)c3ccccc3)CC2)cc1,-3,.,-17%,-13%[46.1 µM],.,?
CCCCN(C(C)=O)c1c(CC)nc2ccc(C(=O)NCCOc3ccc(OC)cc3)cn12,-17,.,24%,.,.,.
COc1ccc(/C=C2\COc3ccccc3C2=O)c(OC)c1,8,?,30%,?,-7%,-27%[46.1 µM]
CCCCC1(C)NC(=S)N2N1C(=S)NC2(C)CCCC (centres undefined),31,0%,2%,-1%[14.2 µM],6%,?
COc1ccccc1CCNC(=O)Cc1c(C)c2c(cc(C)c3c(C)coc32)oc1=O,-16,.,27%,-8%[46.1 µM],.,29%[46.1 µM]
CCC(C)(C)n1nnnc1CN1CCN(C(c2ccccc2)c2ccccc2)CC1,3,?,?,-30%,-18%,13µM*
O=C(Nc1ccncc1)c1cccc(S(=O)(=O)N2CCN(c3ccc(F)cc3)CC2)c1,-71*,?,20µM*,?,-1%,?
CCc1ccc(CNCc2c(C(=O)O)n(Cc3cccc(F)c3)c3cc(OC)ccc23)cc1,?,.,-18%,.,.,?
CC(C)c1ccc(NC(=O)[C@H](Cc2c[nH]c3ccccc23)NC(=O)[C@@H]2Cc3ccccc3CN2)cc1,.,4.5µM*,3%,.,0%,.
O=C(c1ccc(Br)cc1)C(CN1CCOCC1)c1ccccc1 (centres undefined),-2,1%,18µM*,?,-10%,?
COc1cccc(C(C)(O)c2nc(-c3ccccc3)cs2)c1 (centres undefined),?,.,-10%,.,.,.
C=CCn1cccc(C(=O)Nc2ccc(Cl)cc2)c1=O,13,11µM*,10%,.,-1%,.
CCOC(=O)C(=Cc1ccc(-n2ccnc2)cc1)C(=O)OCC,-86*,?,22µM*,?,-23%,?
CCc1c(C)nc2cc(-c3ccc(OC)c(OC)c3)nn2c1N1CCCC1,?,1.8µM*,.,?,-29%,?
COc1cc(=O)n2c(c1C(=O)N(C)Cc1nonc1C)CCN(C(=O)C1C(C)(C)C1(C)C)CC2,.,.,4%,.,.,.
COCC(C)NC(=O)CCS(=O)(=O)c1nc(-c2ccc(OC)cc2)cc(C(F)(F)F)n1 (centres undefined),-104*,?,32µM*,?,-2%,?
CCOc1cccc(-c2c(C(=O)N/N=C(\C)c3cccnc3)nnn2-c2nonc2N)c1,6,8%,-12%,-2%[46.1 µM],?,1%[46.1 µM]
SMILES,HCMV inh,HCV inh,FMDV antiviral,Marburg entry inh,SARS PLpro yeast,Lassa entry inh
CCn1nc(NC(=O)c2cccs2)c2cc3ccccc3nc21,-14,25µM*,-14%,.,8%,.
COC(=O)c1sc(NC(=O)c2ccc(Cn3cc(Cl)cn3)o2)c(C#N)c1C,-106*,-3%,?,?,-1%,-3%
COc1ccc(C(=O)NCc2ccccc2)cc1S(=O)(=O)N1CCCc2ccccc21,-27,11µM*,47%,-24%,10%,?
CC1CC(C)C[N+](=C2C=C(N3CCCC3)CC(C)(C)C2)C1 (centres undefined),-102*,3.5µM*,?,.,0%,.
COc1ccc(C2(CNC(=O)C(=O)Nc3ccc(F)cc3)CCCC2)cc1OC,8,.,?,2%[46.1 µM],.,8%[46.1 µM]
CCCCCn1nc2ccccc2c1OC,-15,.,.,.,.,.
O=S(=O)(c1ccc(F)cc1)N1CCCC1,4,-5%,-19%,-9%,2%,1%
O=C(CN1c2ccccc2Sc2ccccc21)NNC(=O)Nc1cccc(Cl)c1,-73*,-20%,17%,?,2%,?
O=C(c1ccc2c(c1)N(Cc1ccc(F)cc1)C(=O)c1ccccc1S2=O)N1CCC(Cc2ccccc2)CC1 (centres undefined),-78*,.,-13%,?,.,?
CCC(NC(=S)NC1CCCCC1)c1ccc(C)cc1 (centres undefined),.,.,.,.,-5%,.
CC(=O)NC1CCCN(O)C(=O)/C=C(\C)CCOC(=O)C(NC(C)=O)CCCN(O)C(=O)/C=C(\C)CCOC(=O)C(NC(C)=O)CCCN(O)C(=O)/C=C(\C)CCOC1=O (centres undefined),.,-23%,20µM*,.,2%,.
O=C(c1ccccc1)c1ccccc1NC(=O)C1CCCN1Cc1ccccc1 (centres undefined),-60*,?,-6%,.,-1%,.
Cc1ccc(S(=O)(=O)Nc2cc(C(=O)N3CCC4(CC3)OCCO4)ccc2N2CCCCC2)cc1,?,-5%,34%,?,-3%,?
Oc1ccccc1N=N/C(=N/Nc1ccccc1O)c1ccccc1,30,4%[8.37 µM],4%,.,-15%,.
Cn1c(N2CCN(c3ccccn3)CC2)nc2c1c(=O)n(Cc1ccc(Cl)cc1)c(=O)n2C,-84*,15%,20µM*,2%,-2%,0%
O=C(CCl)Nc1cccc(Oc2ccccc2)c1,-97*,?,13µM*,?,3%,-2%
CCCc1nn2c(=O)cc(CSCC(=O)Nc3ccc(C)cc3)nc2s1,-20,-4%,1%,.,1%,.
CCOc1cc(-c2cc(-c3ccc(C)cc3)nc(N)c2C#N)ccc1O,13,25µM*,?,?,-2%,?
C=C[C@]1(C)Cc2occ(C)c2C[C@H]1C(=C)C(=O)O,.,.,-13%,.,.,.
